PubChem BioAssay AID1159580 (chemical genetic matrix, 2015)
Hit rate of the full screen: of about 5,500 compounds, about 2,000 (36%) were called active. Inconclusive results (about 18%) are left out. Cut-off read from the data, not from the text of the source: active = normalized growth mostly below about 0.91 (no sharp cut-off); inconclusive = no clear call, values can overlap the other calls; inactive = mostly above about 0.92. Some of the results follow.

Experiment: chemical genetic growth profiling, strain panel (AID 1159580);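 note: tested at 20 µM; growth read once vehicle control cultures reached saturation at 30 °C; 1 = growth at the plate median or of vehicle wells; lower values mean less growth of the strain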
Settings: S. cerevisiae deletion strains, growth OD

Measured: normalized growth

COCCCOc1ccnc(CS(=O)c2nc3ccccc3[nH]2)c1C (stereo not drawn)
inactive: locus YHR030C, strain SLT2, active compounds read low 0.94 | locus YHR079C, strain IRE1, active compounds read low 0.93 | locus YJL095W, strain BCK1, active compounds read low 0.913 | locus YJR066W, strain TOR1, active compounds read low 0.907 | locus YLR113W, strain HOG1, active compounds read low 0.909 | locus YNL183C, strain NPR1, active compounds read low 0.879 | locus YOR231W, strain MKK1, active compounds read low 0.93 | locus YPL256C, strain CLN2, active compounds read low 0.897
